Compound activity: PubChem BioAssay, several laboratories
rCAG RNA binder = binds r(CAG) RNA repeats; r(CAG) RNA repeat, TO-PRO-1 dye displacement fluorescence; inhibition, % at 3 µM; hit rate 1.3% among 370,000; AID 651821;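 active means inhibition above the plate cutoff, the mean of all test compounds on that plate plus 3 SD, cut at about 35% in these data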;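 further: 0% = DMSO alone and 100% = 100 µM mitoxantrone as full dye displacement; higher means more dye released from RNA so lower well fluorescence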
ALR inh = inhibitors of human sulfhydryl oxidase ALR. P55789. purified ALR, DTT oxidation, H2O2 HRP-luminol luminescence. inhibition, % (concentration not given with the values). hit rate 3.8% among 290,000;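 active means mean replicate inhibition above about 79%, with every replicate also reaching it, limit read from the data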
Rtt109 HAT inh = C. albicans Rtt109 histone acetyltransferase inhibition. Q5AAJ8. inhibition, % at 34.9 µM. purified Rtt109/Vps75, ThioGlo CoA-SH fluorescence, 4 h. AID 540336. hit rate 0.16% among 330,000;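 active means inhibition of at least 50% in every replicate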
ABHD5-PLIN5 inh = blocks binding of human ABHD5 to perilipin-5; Split G. princeps luciferase complementation, luminescence, 4 h; hit rate 0.78% among 360,000; AID 602281; inhibition, % at 4 µM; Q00G26+Q8WTS1;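 active means inhibition above the mean inhibition across every tested compound plus 3 SD, cut at about 22% in these data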;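 further: 0% = DMSO only wells and the 100% control is not disclosed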
Target sequence (Q00G26 whole entry, looked up): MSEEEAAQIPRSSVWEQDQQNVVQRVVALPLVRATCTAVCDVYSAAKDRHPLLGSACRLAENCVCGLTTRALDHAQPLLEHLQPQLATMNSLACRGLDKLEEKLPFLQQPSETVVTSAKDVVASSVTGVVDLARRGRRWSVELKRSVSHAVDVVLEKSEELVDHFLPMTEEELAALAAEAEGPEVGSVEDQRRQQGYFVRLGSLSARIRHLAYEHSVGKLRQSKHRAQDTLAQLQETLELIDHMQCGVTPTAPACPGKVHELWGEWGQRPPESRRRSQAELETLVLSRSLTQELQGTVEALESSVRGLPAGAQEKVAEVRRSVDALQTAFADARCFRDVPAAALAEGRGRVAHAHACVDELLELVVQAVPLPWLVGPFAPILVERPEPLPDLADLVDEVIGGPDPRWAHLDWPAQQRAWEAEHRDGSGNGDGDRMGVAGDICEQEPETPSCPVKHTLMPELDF
Target sequence (Q8WTS1 whole entry, looked up): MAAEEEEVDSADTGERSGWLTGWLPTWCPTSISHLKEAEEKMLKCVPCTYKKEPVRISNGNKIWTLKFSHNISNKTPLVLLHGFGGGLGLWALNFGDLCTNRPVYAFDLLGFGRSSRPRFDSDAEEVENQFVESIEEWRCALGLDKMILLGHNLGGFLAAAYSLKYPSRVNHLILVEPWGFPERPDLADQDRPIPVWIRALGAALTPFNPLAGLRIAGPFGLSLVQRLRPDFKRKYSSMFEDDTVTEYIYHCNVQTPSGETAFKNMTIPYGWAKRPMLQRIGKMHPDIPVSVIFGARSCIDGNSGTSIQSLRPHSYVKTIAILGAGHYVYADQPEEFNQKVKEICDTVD
LANA-H2A inh = blocks KSHV LANA binding to histone H2A/H2B. Q9QR71. cell-free LANA-H2A/H2B peptide, fluorescence polarization. inhibition, % (test concentration not listed). hit rate 0.6% among 320,000. AID 2629; in the data active means inhibition mostly above about 10%, no sharp cut-off; inactive means mostly below about 6.7%
PRMT1 FP inh = PRMT1 (human) inhibition, primary screen | hit rate 1.3% among 370,000 | inhibition, % at 2.79 µM | AID 652257 | Q99873 | recombinant PRMT1, activity-based probe fluorescence polarization;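 active means inhibition above about 21% made by adding two undisclosed values, limit read from the data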
PRMT1 inh conf = confirmation of human PRMT1 inhibitors | recombinant His-PRMT1, activity-based probe fluorescence polarization | AID 687036 | shares compounds with PRMT1 FP inh | hit rate 42% among 3,300 | inhibition, % at 2.79 µM;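 active means mean inhibition across replicates above the hit cutoff derived for the earlier primary screen, cut at about 22% in these data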
An asterisk follows results filed as active. Hits are enriched below; roughly 5.9% of the tested compounds scored in any of these assays.

How did C[n+]1cccc(/C=N/Nc2nc(Cl)c(C#N)c(Cl)c2Cl)c1 do in these assays?
rCAG RNA binder: 3; ABHD5-PLIN5 inh: 3; LANA-H2A inh: -2; PRMT1 FP inh: 49*; PRMT1 inh conf: 0

Results for COc1ccc2cc(C3CC(c4ccco4)=NN3S(C)(=O)=O)c(Cl)nc2c1 (stereo not drawn) ?
rCAG RNA binder: 10; ALR inh: -5; Rtt109 HAT inh: -6; ABHD5-PLIN5 inh: 3; LANA-H2A inh: 1; PRMT1 FP inh: 25*; PRMT1 inh conf: 10

Results for Cc1ccc(NC(=O)/C=C\C(=O)NCC(=O)O)cc1C ?
rCAG RNA binder: 3; ALR inh: 0; Rtt109 HAT inh: -1; ABHD5-PLIN5 inh: 6; LANA-H2A inh: -2; PRMT1 FP inh: 40*; PRMT1 inh conf: 3

Results for COc1ccc(/C=C\C(=O)O[C@@H]2C(O)C(O[C@@H]3OC(C)[C@H](O[C@@H]4OCC(O[C@H]5O[C@H](CO)[C@@H](O)C(O)C5O)C(O)C4O)C(O)C3O)[C@H](OC(=O)[C@]34CCC(C)(C)C[C@@H]3C3=CCC5[C@@]6(C)CC(O)C(O[C@@H]7OC(CO)C(O)[C@H](O)[C@H]7O)[C@@](C)(C(=O)O)C6CC[C@@]5(C)[C@]3(CO)CC4)O[C@H]2C)cc1 (stereo partly drawn) ?
ALR inh: -5; Rtt109 HAT inh: 9; ABHD5-PLIN5 inh: 16; LANA-H2A inh: -1

Results for NC(=O)COC(=O)c1cc(-c2ccco2)nc2ccccc12 ?
rCAG RNA binder: 7; ALR inh: 1; Rtt109 HAT inh: -46; ABHD5-PLIN5 inh: 7; LANA-H2A inh: 4; PRMT1 FP inh: 28*; PRMT1 inh conf: 7

Results for CCc1ccc(-c2cn(C3CCCCC3)c(=S)[nH]2)cc1 ?
rCAG RNA binder: 3; ALR inh: 97*; Rtt109 HAT inh: -3; ABHD5-PLIN5 inh: -13; LANA-H2A inh: -2; PRMT1 FP inh: 29*; PRMT1 inh conf: 15

What do the screens show for `CC(C)C12CN3CC(C(C)C)(CN(C1)C3c1ccccc1O)C2=O` (stereo not drawn)?
rCAG RNA binder: -8; ALR inh: -16; Rtt109 HAT inh: 6; ABHD5-PLIN5 inh: -4; LANA-H2A inh: -5; PRMT1 FP inh: 0

Results for COc1cc(CNc2ccc3[nH]c(=O)[nH]c3c2)ccc1OCc1ccccc1F ?
rCAG RNA binder: 3; ALR inh: 64; Rtt109 HAT inh: 3; ABHD5-PLIN5 inh: -3; LANA-H2A inh: -3; PRMT1 FP inh: 29*; PRMT1 inh conf: 10

Results for C[C@H](O)[C@@H]1CN2CCc3c([nH]c4ccccc34)[C@@H]2C[C@@H]1N(C)C(=S)NCCc1ccccc1 ?
rCAG RNA binder: 6; ABHD5-PLIN5 inh: 4; PRMT1 FP inh: 49*; PRMT1 inh conf: 11

How did CC(C)=NNc1cnnc2ccc([N+](=O)[O-])cc12 do in these assays?
ABHD5-PLIN5 inh: -5

What do the screens show for `COc1ccc(S[C@]2(C(=O)N(C)C)CC(=O)N(C(=O)C3CC3)[C@@H]2c2ccc(OC)cc2)cc1`?
rCAG RNA binder: 3; PRMT1 FP inh: 42*; PRMT1 inh conf: 34*

Results for CN(C)CCCn1c(=S)[nH]c2ccccc2c1=O ?
rCAG RNA binder: 1; ALR inh: 27; Rtt109 HAT inh: 4; ABHD5-PLIN5 inh: -1; LANA-H2A inh: 2; PRMT1 FP inh: 12

What do the screens show for `COc1cc(OC)c(C2CC(=O)N3CN(c4ccccc4)CSC3=C2C#N)cc1OC` (stereo not drawn)?
rCAG RNA binder: 32; ALR inh: -12; Rtt109 HAT inh: 5; ABHD5-PLIN5 inh: -22; LANA-H2A inh: 2; PRMT1 FP inh: 52*; PRMT1 inh conf: 26*

How did O=C(Sc1ccc(Cl)cc1)c1ccccn1 do in these assays?
rCAG RNA binder: -4; ALR inh: 98*; Rtt109 HAT inh: -15; ABHD5-PLIN5 inh: -9; LANA-H2A inh: 2; PRMT1 FP inh: 47*; PRMT1 inh conf: 44*

What do the screens show for `CCSc1nnc(NC(=O)C2CCCN(C(=O)c3ccc(Cl)cc3)C2)s1` (stereo not drawn)?
rCAG RNA binder: 3; ABHD5-PLIN5 inh: -7; PRMT1 FP inh: 2

What do the screens show for `O=C(Nc1ccc2c(c1)OCCO2)C(c1ccccc1)n1c(=O)c(-c2cc3ccccc3[nH]2)nc2ccccc21` (stereo not drawn)?
rCAG RNA binder: 22; ABHD5-PLIN5 inh: 7; PRMT1 FP inh: 0

How did C=CCn1c(=O)[nH]c2nc3cc(N=CN(C)C)c(C)cc3nc2c1=O do in these assays?
rCAG RNA binder: -87; ALR inh: -18; Rtt109 HAT inh: 8; ABHD5-PLIN5 inh: -6; LANA-H2A inh: 11; PRMT1 FP inh: 31*; PRMT1 inh conf: 75*

What do the screens show for `N#CCC[C@H]1CC[C@]2(CCCN(C(=O)c3ccco3)C2)O1`?
rCAG RNA binder: 2; PRMT1 FP inh: -1

Results for CC(C)(C)NC(=O)C1c2ccccc2OCC(=O)N1CCCN1CCOCC1 (stereo not drawn) ?
rCAG RNA binder: 2; ABHD5-PLIN5 inh: 6; PRMT1 FP inh: -2

Results for O=C1C(=O)N(Cc2ccc(-c3ccc(F)nc3)cc2)c2ccc(OC(F)(F)F)cc21 ?
PRMT1 FP inh: 2

What do the screens show for `Nc1ccc2c(Cl)cc(Cl)cc2c1`?
rCAG RNA binder: 5; ABHD5-PLIN5 inh: -5; PRMT1 FP inh: 5

How did COc1ccc(S[C@]2(C(=O)N3CCCC3)CC(=O)N(C(=O)C3CC3)[C@@H]2c2ccc(OC)cc2)cc1 do in these assays?
rCAG RNA binder: 8; PRMT1 FP inh: 38*; PRMT1 inh conf: 36*

What do the screens show for `COCCNC(=O)C1(C)CCN(Cc2cccc(Oc3ccccc3)c2)C1` (stereo not drawn)?
rCAG RNA binder: -1; ABHD5-PLIN5 inh: 3; PRMT1 FP inh: 2

What do the screens show for `CCCCNC(=O)c1cc2c(=O)n(CC)c3ccccc3c2s1`?
rCAG RNA binder: 0; Rtt109 HAT inh: -9; ABHD5-PLIN5 inh: -6; LANA-H2A inh: 2; PRMT1 FP inh: 1

How did O=C(NC(Cc1ccccc1)C(=O)O)/C(=C/c1ccco1)NC(=O)c1cccc(Br)c1 (stereo not drawn) do in these assays?
rCAG RNA binder: 31; ALR inh: 0; Rtt109 HAT inh: -2; ABHD5-PLIN5 inh: -1; LANA-H2A inh: 2; PRMT1 FP inh: 25*; PRMT1 inh conf: 7

Results for CC1Sc2ccc(C(=O)NCc3ccccn3)cc2NC1=O (stereo not drawn) ?
rCAG RNA binder: 2; Rtt109 HAT inh: 6; ABHD5-PLIN5 inh: 2; LANA-H2A inh: 0; PRMT1 FP inh: 34*; PRMT1 inh conf: 8

How did CC(=O)C(=Nc1ccc(Cl)cc1Cl)NNc1cccc(Cl)c1 do in these assays?
rCAG RNA binder: 4; ALR inh: 3; Rtt109 HAT inh: -1; ABHD5-PLIN5 inh: -19; LANA-H2A inh: -3; PRMT1 FP inh: 61*; PRMT1 inh conf: -5

What do the screens show for `O=C1CC(Sc2nnc(-c3ccccc3)o2)C(=O)N1c1ccccc1` (stereo not drawn)?
rCAG RNA binder: 0; Rtt109 HAT inh: 1; ABHD5-PLIN5 inh: 13; LANA-H2A inh: 4; PRMT1 FP inh: 68*; PRMT1 inh conf: 60*
